Reference: PMC13494018

B1: d4r2_design_ppi_327_dldesign_0_cycle1_af2pred (protein)
chain: DETVIQAKATIESAKERAEHIKKAIKEKPKTKEELKKAKKILEELEKKAEEAYKKAGEAVKEEYEKAKKAIKEAKKEAEKNLK
B2: d4r1_design_ppi_219_dldesign_0_cycle1_af2pred (protein)
chain: AAEAEEYRKKAAEYIQELQELKTEIKATGTEEQAKKADEIWEEYKKKVKEAKEKYKDGTDLELAKALYKIAKENYEKLKELKE
B3: d4r2_design_ppi_49_dldesign_0_cycle0_af2pred (protein)
chain: GKIEELKKKLKEAEKKLEEAKEKLNKAKAEAESYRIRAEANKENKEKYLKKAEEIEKEEIEKAKKEIEEYEKEKKEAEKKLKEAKE
B4: d4r2_design_ppi_24_dldesign_0_cycle0_af2pred (protein)
chain: KKEEEEKEKLKNFAKQASGKAEALSDQLKDVAEKTGSEELKEKAKKLEELGKEAEKNPELGKKKEEEAKKVHKEGKEYYKAKK
B5: d4r1_design_ppi_171_dldesign_0_cycle1_af2pred (protein)
chain: MKEIEEAQKKYKEALEKLKEVGEEYYQAVLDAIKNKGIEEAVKTAEKLAKELEKEDPEKGKKAKEAAELLKEAKKLIEKVRKE
B6: d4r2_design_ppi_0_dldesign_0_cycle1_af2pred (protein)
chain: VAKELAKKFQKAIEALFEASTIEEVPEARAKVKEARKIAREGVENPETAKEKLEEGVKLVEKKAKEMEEKKKKEEEEKLK
B7: d4r2_design_ppi_363_dldesign_0_cycle0_af2pred (protein)
chain: SLEEAKKSQEELQKKSTEKWLETQIKEAEKKAKEFKSLGEEAKKKAEEILKEVEKAKASTPEEGLEHAAKAAKIIEEAEKKL
B8: d4r2_design_ppi_226_dldesign_0_cycle0_af2pred (protein)
chain: SELEEEAKKVAEEARELAKEAEEAAEKILKEKNNLKEAGTLYAQSAQAKQAAEAVELNPEKAEEARERLKKAKERMKEAVKKAE
B9: d4r1_design_ppi_174_dldesign_0_cycle0_af2pred (protein)
chain: SMEEKEAAEKMKELNEIAYEEYERVVKEGTEEAAREAMRRIMEKAKEHPYKETALKYVEVTLKHLKEEVSPEAAKAAEEELKRELA
B10: d4r2_design_ppi_152_dldesign_0_cycle0_af2pred (protein)
chain: AAAAAEAEKAAAAATQKAEELAEKRGEEHGAEVGLKKYLENPEEAKKMGKEIYELGLKKYKELKKKEEEEK
B11: d4r2_design_ppi_27_dldesign_0_cycle0_af2pred (protein)
chain: SEEEKKKKEAEKKVEEAKKKLEEAKKFAKEGKKEEGAKKLEEVAKELDEKADEFFASGSEEYREAGAKLGSLSIRAKLYAEGLKAK
B12: d4r2_design_ppi_48_dldesign_0_cycle1_af2pred (protein)
chain: DFTAKAAAQAKKYKAEAKANAADPEKVGEVLAKALKAANEAKEAGNPAAAAALKAAADEILKINRESLLKEET
B13: d4r2_design_ppi_407_dldesign_0_cycle1_af2pred (protein)
chain: SEEAKIKAKQYTSSLFTKAYLKASPETAPKIEEALEKAFEAIDKSFDEAIAVMKELAELPEAKEEAEKAEKFVAEQKK
B14: d4r1_design_ppi_352_dldesign_0_cycle0_af2pred (protein)
chain: AAAEQNAKNLKEAEKAKKEAEEAKKLAKEDVAKGAEKLTEAAKKLAEIYEKASPEIQPYVAKELQEVAKAAQEAIKAKLEKDAA
B15: d4r1_design_ppi_171_dldesign_0_cycle0_af2pred (protein)
chain: MEKIEEANKLLKKALELLKEVGEEYYKKVMEAIKTEGIDAAVEKAKEIAKELKKKDKEKGKIAEEAYKNLEKAKELIKEIYEE
B16: d4r1_design_ppi_310_dldesign_0_cycle0_af2pred (protein)
chain: MEAIEEMRKKKEEAIKEAEESNPEEGAKIMEEAMKEIQEIANKAIKSSSSEEAKKILEEHEKLVEELEKKKEELKKKAEEEKK
B17: d4r2_design_ppi_335_dldesign_0_cycle0_af2pred (protein)
chain: SKVTEDQDKIIELSNKAVEKAEKALEAAKKDKEEAKKYLEEAEKLVEEAEKLAKESGSKAGRAIARNTKEYLEKKKKEIEELL
B18: d4r2_design_ppi_190_dldesign_0_cycle1_af2pred (protein)
chain: MEVEKTAKEAVEAVKAKSPKAAPKMEEAKKAAIEAAKLGKKEEALELLTKAKKAAEAGNVAEAIAYANEAIWLGEKLKK
B19: d4r2_design_ppi_310_dldesign_0_cycle1_af2pred (protein)
chain: AVEKALKIIEETEKEAKEAFEKNPETGLAIAKATYRTAEHLGSKLNKEDAEKLKKKGKEYLEEFEKRYKEKKKELEE
B20: d4r2_design_ppi_407_dldesign_0_cycle0_af2pred (protein)
chain: MEEKKNKAKQFAFSEFMKAAAAAPPELRPKIEEAMDKTLEALDESFDKAIKVAEEVAKLPIAKKYAEKAKKFIEEQKK
B21: d4r1_design_ppi_339_dldesign_0_cycle1_af2pred (protein)
chain: AEEAEKAAKEAEEKAKEAEELAKEAAKLHPTYAQAFELLAKAFKKAAELLKKDYKEGKKYFEELKESFERAKKALAIAKKEKAA
B22: d4r2_design_ppi_378_dldesign_0_cycle0_af2pred (protein)
chain: MEEERQKKAEEELKKAKEAVEEGIKYAKEGNIMEANAKLSEARVHAEKAKKLDPETGKEIEKLVEEARKKIKEIAEK
B23: d4r2_design_ppi_363_dldesign_0_cycle1_af2pred (protein)
chain: GLAEAEKKQKELEEKSTKEYIEKVIKESKKKAKELKKKGEEAKKYAEKIEAEVEKAEKATLDEAIEYTSKARKLVEEAEKKL
B24: d4r2_design_ppi_27_dldesign_0_cycle1_af2pred (protein)
chain: GKEKEEKEKAEKIVEEAKKELEEAKEYGKKTTKEEGAEKLEEVAKKLKEKAEEFLATGKEEWKHAGAKLESLAIRAELYAKGLRRE
B25: d4r2_design_ppi_335_dldesign_0_cycle1_af2pred (protein)
chain: GAVTEALDKVLELSEKAIELAEKALKAAKEDKEEAKKYLEKAREKVKEAEKLAKESGSKAGKSIARNTKEYVEKKEKEIKEII
B26: d4r2_design_ppi_339_dldesign_0_cycle1_af2pred (protein)
chain: GESTEKAKKIYEEIKKKAEEYKKKAKEAAELLVEKGEEGGKKLKEIEEEAAKELPEVSFQVKAYINTLKEEAEKRRKEKEA
B27: d4r2_design_ppi_53_dldesign_0_cycle1_af2pred (protein)
chain: EEAKARAEKAFARAKALKARAKELKAKGEELFANAPELGEESLKRGKVYKLQAEQYEARAEEAEALGKELAAA
B28: d4r2_design_ppi_226_dldesign_0_cycle1_af2pred (protein)
chain: MELEKKAKEVAKEAKEKAEEAEKAAEEILKKKKAIKEAGTLYSASERFKQVAEAAELDPSKAEEGRKVMERLKERAEKAVKEAE
B29: d4r2_design_ppi_171_dldesign_0_cycle1_af2pred (protein)
chain: ANEAEAEKYYAEGEQKMILGDTAYEMGKKKGPIFYKIAAEEYKEAAELYKEAAKLASPEKAKEYKEKAKEAEEKSKEAKKKGEE
B30: d4r1_design_ppi_425_dldesign_0_cycle1_af2pred (protein)
chain: AAEAAAAAEKAAAAAGEKAGKAAAEHVAAGAKAGTLPQAVQDVLEQTSELKYKGDEVAAKAAYEAAREAAKAARAAA
B31: d4r2_design_ppi_327_dldesign_0_cycle0_af2pred (protein)
chain: SQEVIQAKGKIQAAKEQAEAMKEAIEKKPKSPEELERALERLKRLEEEAKEAAKKAGEEVKEEYEEAKKAIEEAKKAAEENRK
B32: d4r2_design_ppi_295_dldesign_0_cycle1_af2pred (protein)
chain: MAEEAAKAVKNRAERLAKEFPEAAPVMKAVAEEAKKKLEEAKGKSPTEIANVAQDYQAEATAKYAEVKRETEKKLAA
B33: d4r2_design_ppi_159_dldesign_0_cycle1_af2pred (protein)
chain: ELEEEAKKAKEVAEKLKKFNLESRLEADEIEAKSKAALREGKENNEEAKKEGLKKVKEQLKKAEELLKKL
B34: d4r1_design_ppi_339_dldesign_0_cycle0_af2pred (protein)
chain: SEKAEKAAKEAEEEAKKAKELAKEAAKLSPSYAAAFKKLAEAFKKAAKLLKEDYEKGLKEFKELKKSFELAKKAAAKAKAAAAA
B35: d4r2_design_ppi_24_dldesign_0_cycle1_af2pred (protein)
chain: SMEKEKEEELKNYAKQVAGKAFTYSDQLKEVAEKTGLEELKEKAEELEKLGKEALENPEKAKEYEAKAKEVFKEGRELYKKAK
B36: d4r2_design_ppi_319_dldesign_0_cycle0_af2pred (protein)
chain: EEEEKESERLAEEARRAAEEARRRIREAAERSAEAAREALEEARRRMEELIKEAKKHKKAYAVAAGEAERVLHFGEAALARREAAE
B37: d4r2_design_ppi_34_dldesign_0_cycle0_af2pred (protein)
chain: SGAGQAKMERNAALSSLRAAKANPALAEIAAEDAIEAAKRALAVPEASPEVKEEAERVRKEAEAVGAAAKAAKAA
B38: d4r2_design_ppi_271_dldesign_0_cycle0_af2pred (protein)
chain: MTKEELEKLKKEVEEAEKLAQEVLKIDKESGEEILKLVTKAKGYAEFAEDALELGSQKAAESFAKKAKEYVKKAEKLAKETLAKAA

Molecular target: VTCN1, Q7Z7D3
Sequence (Q7Z7D3 whole entry): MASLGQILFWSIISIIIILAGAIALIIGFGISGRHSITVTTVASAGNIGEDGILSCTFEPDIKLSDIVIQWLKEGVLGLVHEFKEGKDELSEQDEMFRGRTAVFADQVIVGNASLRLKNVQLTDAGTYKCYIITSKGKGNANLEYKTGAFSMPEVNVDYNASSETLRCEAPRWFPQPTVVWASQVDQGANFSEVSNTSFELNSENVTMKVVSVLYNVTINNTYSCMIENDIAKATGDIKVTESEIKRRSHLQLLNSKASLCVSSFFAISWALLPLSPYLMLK

Binding in a display sort, inactive:
B1 not found, B2 not found, B3 not found, B4 not found, B5 not found, B6 not found, B7 not found, B8 not found, B9 not found, B10 not found, B11 not found, B12 not found, B13 not found, B14 not found, B15 not found, B16 not found, B17 not found, B18 not found, B19 not found, B20 not found, B21 not found, B22 not found, B23 not found, B24 not found, B25 not found, B26 not found, B27 not found, B28 not found, B29 not found, B30 not found, B31 not found, B32 not found, B33 not found, B34 not found, B35 not found, B36 not found, B37 not found, B38 not found
